A selection: hits, their analogues and other compounds. The true share with any hit is near 2.2%.
ATXN2 expr inh: inhibitors of ATXN2 expression; HEK-293 ATXN2-luciferase reporter, luminescence, 24 h; Potency, µM (titrated, usually from 57 µM), most hits filed as inhibitors; actives 0.72% (n = 360,000); AID 1745845; note: nearly all actives have a fitted effect of over 55% in size
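ATXN2-luciferase reporter cells (luciferase flanked by upstream and downstream ATXN2 gene portions) were treated 24 h at 37 °C with compounds at up to 57 uM. SteadyGlo luminescence gave expression; GF-AFC fluorescence gave viability.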
LDHA block: inhibitors of human lactate dehydrogenase A; actives 0.15% (n = 480,000); purified LDHA, NADH/diaphorase-resazurin fluorescence; stronger effect = lower value; P00338; activity change, % (values are at about 110 or 230 µM); AID 1347041; in the data active = activity change below about -30%; inconclusive = mostly about -25% to -30%
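Enzyme activity of human lactate dehydrogenase 5 (2 nM; 0.06 mM NADH, 0.2 mM pyruvate, 5 min, RT) is measured via a resazurin/diaphorase fluorescence readout of residual NADH.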
TGFb inhibitor: blocks TGF-b signaling; HepG2 CAGA-GFP TGF-b/SMAD3 reporter, GFP fluorescence, 18 h; TGF-beta stimulated, 500 pg/mL final; actives 1.2% (n = 410,000); Potency, µM (doses to about 46.1 µM), hits mostly inhibitors; AID 588855; note: nearly all actives have a fitted effect of over 65% in size
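HEPG2 CAGA-GFP reporter cells (1000/well, DMEM with 1% FBS) received compounds, then recombinant TGF-beta at 500 pg/mL final for 18 hours at 37 degrees C. Per-cell GFP summed per well was normalised to unstimulated and stimulated DMSO controls before curve fitting.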
mIDH1 inhibitor: inhibitors of human mutant IDH1 R132H | O75874 | IDH1-R132H enzyme, NADPH consumption, diaphorase/resazurin fluorescence | Potency, µM (titrated, usually from 76.6 µM), most hits filed as inhibitors | actives 0.093% (n = 390,000) | AID 602179; note: nearly all actives have a fitted effect of over 65% in size
Target sequence (O75874 whole entry R132H, stated change not applied): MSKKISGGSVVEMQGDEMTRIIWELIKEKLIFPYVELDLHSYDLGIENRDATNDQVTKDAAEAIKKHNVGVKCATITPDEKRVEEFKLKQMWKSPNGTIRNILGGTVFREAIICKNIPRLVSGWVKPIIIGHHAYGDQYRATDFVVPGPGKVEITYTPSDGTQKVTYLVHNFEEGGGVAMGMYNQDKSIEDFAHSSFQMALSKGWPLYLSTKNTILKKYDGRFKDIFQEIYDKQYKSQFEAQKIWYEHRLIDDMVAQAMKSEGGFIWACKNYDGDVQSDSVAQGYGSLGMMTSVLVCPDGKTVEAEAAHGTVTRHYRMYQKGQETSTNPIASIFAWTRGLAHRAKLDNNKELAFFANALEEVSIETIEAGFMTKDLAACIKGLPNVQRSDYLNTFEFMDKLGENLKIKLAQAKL
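IDH1-R132H (0.5 ug/mL dispensed) in pH 7.5 Tris buffer was preincubated 30 min with compound, then given a substrate mix of 0.016 mM NADPH and 2 mM alpha-KG for 80 min at room temperature; remaining NADPH was read by diaphorase/resazurin fluorescence.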
S2 tox: cell viability loss in ATXN counter-screen. S2 cells (HEK-293 line with an ATXN2-luciferase reporter) viability, CellTiter-Fluor protease fluorescence, 24 h. Potency, µM (highest dose often 56.7 µM), hits mostly cytotoxic. actives 0.49% (n = 400,000). AID 651635; note: nearly all actives have a fitted effect of over 40% in size
HepG2 viability: counter-screen for TGF-b inhibitors: cytotoxicity in HepG2 cells; Potency, µM (doses to about 46.1 µM), hits mostly cytotoxic; actives 0.76% (n = 410,000); HepG2 CAGA-GFP viability, ATP luminescence, 18 h
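CellTiter-Glo luminescence gave cytotoxicity after 18 hours at 37 degrees C. The cells were HepG2 CAGA-GFP in 1% FBS DMEM, stimulated with 500 pg/mL TGF-beta after compound addition. %Activity was normalised to no-cell wells (complete cell-killing) and DMSO (no toxicity), and curves were fitted and classified.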
Resorufin autofl: counter-screen for mutant IDH1 inhibitors: fluorescence interference; shares compounds with mIDH1 inhibitor; Resorufin detection reagent fluorescence interference, cell-free; inhibition of signal, % at 51.2 µM; 750 tested, under 10 active
IDH1 WT: inhibits human wild-type IDH1, mutant selectivity check. shares compounds with mIDH1 inhibitor. WT IDH1 enzyme, NADPH diaphorase/resazurin fluorescence. Potency, µM (doses to about 115 µM), usual class: inhibitors. actives 9% (n = 750); note: nearly all actives have a fitted effect of over 55% in size
Target sequence (O75874 whole entry, looked up): as the sequence (O75874 whole entry R132H, stated change not applied) above, with H132R counted along it
IDH1 R132H conf: inhibits human mutant IDH1 enzyme in cherrypick confirmation; shares compounds with mIDH1 inhibitor; actives 83% (n = 750); IDH1 R132H enzyme, NADPH diaphorase/resazurin fluorescence; Potency, µM (titrated, usually from 76.6 µM), most hits filed as inhibitors; AID 624002; note: nearly all actives have a fitted effect of over 50% in size
Large screens that a line does not name were inactive (follow-up assays come after a bar, where shown). Unless noted, calls come from the whole dose curve; as a rule, active = well fitted curve in the direction sought with a large enough effect; inconclusive = small, poorly fitted or top-dose-only effect, or another doubt; inactive = no such curve, though single readings can be large; an effect the other way counts as inactive or inconclusive.

CCN(CCc1ccccc1)c1ccc2c(c1)C1CC2CCN1C(=O)OCc1ccccc1 (configuration not stated)	none
NC(=O)c1ccsc1NC(=O)CSc1ncnc2sccc12	none
CCOc1cc(C=C2C(=O)c3ccccc3C2=O)ccc1OCC(=O)Nc1ccc(C)cc1	mIDH1 inhibitor inconclusive | Resorufin autofl inactive | IDH1 WT inactive | IDH1 R132H conf 15.8µM
COc1ccc(-n2c(CCc3ccccc3)nnc2SCC(=O)NCc2ccccc2)cc1	none
Cc1ccc(C)c(Sc2ccc(NC(=O)CCl)cc2)c1	ATXN2 expr inh inconclusive, TGFb inhibitor inconclusive, mIDH1 inhibitor inconclusive, S2 tox inconclusive | Resorufin autofl inactive | IDH1 WT inactive | IDH1 R132H conf 39.8µM
CCOc1ccc(S(=O)(=O)Nc2cccc(OC)c2)cc1	none
O=C(NC1CCCCC1)C(c1ccccc1)N(C(=O)Cc1ccsc1)c1ccccc1 (configuration not stated)	mIDH1 inhibitor inconclusive, S2 tox inconclusive | Resorufin autofl inactive | IDH1 WT inactive | IDH1 R132H conf 0.631µM
O=C(NC1CCCC1)C(c1ccncc1)N(C(=O)Cc1cccs1)c1ccccc1 (configuration not stated)	mIDH1 inhibitor inconclusive | Resorufin autofl inactive | IDH1 WT inactive | IDH1 R132H conf inconclusive
CC(=O)c1c(C)oc2ccc(N(C(=O)c3ccncc3)S(=O)(=O)c3ccc(F)cc3C)cc12	ATXN2 expr inh inconclusive, TGFb inhibitor inconclusive
CC(C)(C)n1nnnc1C(c1cccs1)N(Cc1cccnc1)Cc1ccccc1Cl (configuration not stated)	ATXN2 expr inh inconclusive, TGFb inhibitor 17.8µM, mIDH1 inhibitor inconclusive, S2 tox inconclusive | Resorufin autofl inactive | IDH1 WT inactive | IDH1 R132H conf 20µM
COC(=O)[C@@]1(Cc2ccc(F)cc2)[C@H]2c3cc(C(=O)N4CCCC4)n(CCN4CCNC4=O)c3C[C@H]2CN1C(=O)c1ccccc1	none (no result: TGFb inhibitor, mIDH1 inhibitor, HepG2 viability)
COc1cccc(NC(=S)NNC(=O)CCn2cc([N+](=O)[O-])cn2)c1	none
CCOc1c(Cl)cc(CNc2nnnn2C)cc1OC	none
O=C(NCc1ccco1)C(c1cccs1)N(C(=O)Cc1cccs1)c1ccccc1 (configuration not stated)	mIDH1 inhibitor inconclusive | Resorufin autofl inactive | IDH1 WT inactive | IDH1 R132H conf inconclusive
CC1CCN(C(=O)c2ccc(SCc3ccccc3F)c([N+](=O)[O-])c2)CC1	S2 tox inconclusive
COc1ccc(C)cc1Nc1n[n+](-c2ccccc2)c(-c2cc([N+](=O)[O-])cc(OC)c2O)s1	none
Cc1cc(C)c(NC(=O)CCn2c(=O)c3cccn3c3cccnc32)c(C)c1	none (no result: ATXN2 expr inh, S2 tox)
CN(Cc1ccc(Cl)cc1)C(C(=O)NC1CCCCC1)c1cc2ccccc2o1 (configuration not stated)	TGFb inhibitor inconclusive (no result: mIDH1 inhibitor)
CCC(=O)OC1(C)C(=O)C=C2C=C(C3CC3)OC=C2C1=O (configuration not stated)	none
Cc1ccc(Sc2ccc(NC(=O)CCl)cc2)cc1C	ATXN2 expr inh 31.6µM, TGFb inhibitor inconclusive, mIDH1 inhibitor inconclusive, S2 tox inconclusive | Resorufin autofl inactive | IDH1 WT inconclusive | IDH1 R132H conf 39.8µM
COc1ccc(NC(=O)CCNS(=O)(=O)c2cccc3nsnc23)cc1Cl	none
CC(=O)NC1C(=O)N(CCN2CCOCC2)c2ccc(Cl)cc21 (configuration not stated)	mIDH1 inhibitor 41.4µM | Resorufin autofl inactive | IDH1 WT inconclusive | IDH1 R132H conf inactive
O=S(=O)(Nc1c(Br)cc(Br)c2cccnc12)C1CC1	none (no result: ATXN2 expr inh, mIDH1 inhibitor, S2 tox)
Cc1ncc(CO)c2c1Oc1nc(-c3ccccc3F)nc(SCC(=O)N(C)c3ccccc3)c1C2	ATXN2 expr inh inconclusive, TGFb inhibitor inconclusive, mIDH1 inhibitor 52.1µM, S2 tox 17.8µM | Resorufin autofl inactive | IDH1 WT inactive | IDH1 R132H conf inconclusive
Cc1nn(-c2ccccc2)c2c1C(c1ccc(O)c(O)c1)N1C(=N2)C(Nc2ccccc2)=Nc2ccccc21 (configuration not stated)	TGFb inhibitor inconclusive, mIDH1 inhibitor 29.3µM, S2 tox inconclusive | Resorufin autofl inactive | IDH1 WT inactive | IDH1 R132H conf 39.8µM
Cc1cccc2c1c1ccc3c(c1n2C)C(=O)C=CC3=O	TGFb inhibitor 15.8µM, mIDH1 inhibitor 39.8µM (no result: ATXN2 expr inh) | Resorufin autofl inactive | IDH1 WT inactive | IDH1 R132H conf 25.1µM
Cc1ccc2nc(-c3ccsc3)c(Nc3ccccc3C)n2c1	none
COCCN1C(=O)/C(=C/c2ccc(OCc3ccc(C(=O)O)cc3)c(OC)c2)SC1=Nc1ccccc1	mIDH1 inhibitor 20.7µM | Resorufin autofl inactive | IDH1 WT 79.4µM | IDH1 R132H conf 10µM
O=C(NC1CCCC1)C(c1ccsc1)N(C(=O)Cc1cccs1)c1ccccc1 (configuration not stated)	mIDH1 inhibitor inconclusive | Resorufin autofl inactive | IDH1 WT inactive | IDH1 R132H conf 2.82µM
COc1ccc(-c2nnn(Cc3nn[nH]n3)n2)cc1OC	none
CC1CCCCC1NC(=O)c1cn(C)c2ccc(S(=O)(=O)N3CCCC3)cc2c1=O (configuration not stated)	mIDH1 inhibitor inconclusive | Resorufin autofl inactive | IDH1 WT inactive | IDH1 R132H conf 22.4µM
COc1ccccc1-c1noc(CSc2nnc(Cc3ccccc3)n2-c2ccc(C)c(C)c2)n1	ATXN2 expr inh inconclusive, TGFb inhibitor inconclusive, mIDH1 inhibitor inconclusive (no result: S2 tox) | Resorufin autofl inactive | IDH1 WT inactive | IDH1 R132H conf inconclusive
Cc1ccccc1NC(=O)c1cnc2ccccc2n1	none (no result: ATXN2 expr inh, TGFb inhibitor, mIDH1 inhibitor, S2 tox, HepG2 viability)
NC(=O)CSc1nc2c(c(=O)n1-c1ccccc1)C1(CCCCC1)Cc1ccccc1-2	mIDH1 inhibitor 52.1µM, S2 tox inconclusive | Resorufin autofl inactive | IDH1 WT inactive | IDH1 R132H conf 25.1µM
CCOC(=O)N1CCC2(CC1)C(C#N)=C(N)Oc1n[nH]c(CSc3ccc(C)cc3)c12	mIDH1 inhibitor inconclusive | Resorufin autofl inactive | IDH1 WT inactive | IDH1 R132H conf 28.2µM
